# According to PubChem BioAssay (EPA / NIEHS):
# Results filed as inconclusive are left out. A structure can be active in one record and inactive in another. Active and inactive are the calls of the source. Rule for the calls: active = hit-call score of the fitted dose curve at least 0.9, where 1 is the maximum; inconclusive = response in the unintended direction; inactive = score below 0.9.
# Target: Bile acid receptor (Homo sapiens) (UniProt Q96RI1)
# Assay: ATG_FXR_TRANS: Attagene TRANS-FACTORIAL HepG2 Assay for Farnesoid X Receptor (FXR) (AID 2282979);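 note: hits raise reporter mRNA above DMSO so AC50 marks FXR activation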
# Settings: HepG2 Attagene TRANS FXR-GAL4 reporter transcription
# Experimental: ATG_TRANS is a cell-based, multiplexed-readout assay that uses HepG2, a human liver cell line, with measurements taken at 24 hours after chemical dosing in a 24-well plate.ATG_FXR_TRANS is one of 30 assay component(s) measured or calculated from the ATG_TRANS assay. It is designed to make measurements of mRNA induction, a form of inducible reporter, as detected with fluorescence intensity signals by Reverse transcription polymerase chain reaction (RT-PCR) and Capillary electrophoresis technology.Data from the assay component ATG_FXR_TRANS was analyzed into 1 assay endpoint. This assay endpoint, ATG_FXR_TRANS, was analyzed in the positive analysis fitting direction relative to DMSO as the negative control and baseline of activity. Using a type of inducible reporter, measures of mRNA for gain-of-signal activity can be used to understand the reporter gene at the transcription factor-level as they relate to the gene NR1H4. Furthermore, this assay endpoint can be referred to as a primary readout, because this assay has produced multiple assay endpoints where this one serves a reporter gene function. To generalize the intended target to other relatable targets, this assay endpoint is annotated to the nuclear receptor intended target family, where the subfamily is non-steroidal.
# Human liver HepG2 cells are transiently transfected with multiple reporter transcription units (MRTUs) in 6-well plates using FuGene 6 reagent (Roche; 3 ml FuGene/1 mg DNA). The MRTU constructs are regulated by a cis-regulating element (promoter). […] A major difference between the CIS and TRANS system is that in CIS activities of endogenous TFs are measured, whereas the TRANS assay evaluates changes in activities of exogenous, chimeric NR-Gal4 proteins. […] At the end of 24 hour incubation, total RNA was isolated using TriZol reagent (Invitrogen). The isolated RNA is then reverse-transcribed using oligo(dT) primer and Mo-MLV reverse transcriptase (Invitrogen) with DNAse I (Ambion) treatment for 30 min. The one-tenth of the produced cDNA was amplified by PCR using Taq DNA polymerase (Invitrogen) and two reporter sequence-specific primers. The PCR products were fluorescently labeled by primer extension with 6-arboxyfluorescein (6-FAM) 5'-labeled reporter sequence-specific primer (2 min at 95 C, 20 s at 68 C and 10 min at 72 C) and these products were digested with 5U of HpaI (New England Biolabs) for 2h at 37 C. The fragments were purified using Qiaquick PCR columns (Qiagen), analyzed on an ABI 3130xL genetic analyzer (Applied Biosystems) with peak positions identified by using a set of X-rhodamine (ROX)-labeled MapMarker1000 molecular weight standards (BioVentures). The raw capillary electrophoresis data was processed using Attagraph software (Attagene).
# Sequence of Bile acid receptor (Homo sapiens) (Q96RI1 whole entry, looked up): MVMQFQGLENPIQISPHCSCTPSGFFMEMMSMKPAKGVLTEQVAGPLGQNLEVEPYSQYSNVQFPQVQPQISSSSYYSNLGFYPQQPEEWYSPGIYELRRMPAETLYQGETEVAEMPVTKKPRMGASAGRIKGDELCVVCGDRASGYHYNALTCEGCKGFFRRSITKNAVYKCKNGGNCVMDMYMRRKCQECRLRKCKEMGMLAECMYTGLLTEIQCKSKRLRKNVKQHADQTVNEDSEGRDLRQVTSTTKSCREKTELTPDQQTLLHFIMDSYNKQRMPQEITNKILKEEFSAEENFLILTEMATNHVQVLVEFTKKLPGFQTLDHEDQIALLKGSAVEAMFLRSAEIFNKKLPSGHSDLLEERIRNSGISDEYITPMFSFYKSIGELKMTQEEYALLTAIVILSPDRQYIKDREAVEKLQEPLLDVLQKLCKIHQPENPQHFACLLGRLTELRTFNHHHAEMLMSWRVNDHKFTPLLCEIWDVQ
SMILES,outcome,AC50
CCOC(=O)NCCOc1ccc(Oc2ccccc2)cc1,inactive,–
O=C(c1ccccc1)C1CCCCC1,inactive,–
CCOC(=O)c1ccc(O)cc1,inactive,–
Oc1ccc(C(c2ccc(O)cc2)C(Cl)(Cl)Cl)cc1,inactive,–
CCCCOCCOCCOCc1cc2c(cc1CCC)OCO2,inactive,–
COC(=O)CSc1cc(N=c2sc(=O)n3n2CCCC3)c(F)cc1Cl,inactive,–
CCCCOC(=O)[C@@H](C)Oc1ccc(Oc2ccc(C(F)(F)F)cn2)cc1,inactive,–
CC(C)CCCCCCc1ccc(O)cc1,inactive,19.2 µM (active)
O=C(O)C1(C(=O)Nc2ccc(Cl)cc2Cl)CC1,inactive,–
CCN(CC)C(=O)c1cccc(C)c1,inactive,–
CCCOC(=O)c1ccc(C(=O)OCCC)nc1,inactive,–
O=C(c1ccc(O)cc1O)c1ccc(O)cc1O,inactive,–
C[C@]12CC[C@@H]3c4ccc(O)cc4C[C@@H](CCCCCCCCCS(=O)CCCC(F)(F)C(F)(F)F)[C@H]3[C@@H]1CC[C@@H]2O (stereo partly drawn),inactive,–
OB(O)O,inactive,–
C[C@]12C[C@H](O)[C@H]3[C@@H](CCC4=CC(=O)CC[C@@]43C)[C@@H]1CC[C@@H]2C(=O)CO,inactive,–
COC(=O)c1c(Cl)nn(C)c1S(=O)(=O)NC(=O)Nc1nc(OC)cc(OC)n1,inactive,–
COc1nc(C)nc(NC(=O)NS(=O)(=O)c2ccccc2OCCCl)n1,inactive,–
